Assay results from article PMC5540273 (PLoS ONE, 2017).

Experiments:
Settings in all cases: concentration: 1 μM, replicates: in singlicate; n = 1
WNK4 = tested on: WNK4
YANK1 = tested on: T1, YANK1
T1 construct: gene STK32A

YANK2 = tested on: T2, YANK2
T2 construct: gene STK32B

YANK3 = tested on: T3, YANK3
T3 construct: gene STK32C

YES = tested on: T4, YES
T4 construct: gene YES1

YSK1 = tested on: T5, YSK1
T5 construct: gene STK25

YSK4 = tested on: T6, YSK4
T6 construct: gene MAP3K19

ZAK = tested on: ZAK
ZAP70 = tested on: ZAP70
p38-alpha = tested on: T7, p38-alpha
T7 construct: gene MAPK14

p38-beta = tested on: T8, p38-beta
T8 construct: gene MAPK11

p38-delta = tested on: p38-delta
p38-gamma = tested on: T9, p38-gamma
T9 construct: gene MAPK12
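Further: KINOMEscan kinase panel screen.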

| SMILES | %Inh (WNK4) | %Inh (YANK1) | %Inh (YANK2) | %Inh (YANK3) | %Inh (YES) | %Inh (YSK1) | %Inh (YSK4) | %Inh (ZAK) | %Inh (ZAP70) | %Inh (p38-alpha) | %Inh (p38-beta) | %Inh (p38-delta) | %Inh (p38-gamma) |
| --- | --- | --- | --- | --- | --- | --- | --- | --- | --- | --- | --- | --- | --- |
| CCn1c(-c2ccncc2)nc2cnccc21 [SB-735216] | 22% | 0% | 4% | 7% | 16% | 0% | 74% | 23% | 0% | 0% | 11% | 4% | 20% |
| FC(F)(F)c1cc(Nc2nccc(-c3c(-c4ccc(Cl)cc4)nn4ncccc34)n2)ccc1Cl [GW829351] | 0% | 0% | 0% | 4% | 0% | 0% | 0% | 0% | 0% | 43% | 0% | 0% | 0% |
| CS(=O)(=O)CCNCc1nc(-c2ccc3ncnc(Nc4ccc(OCc5cccc(F)c5)c(Cl)c4)c3c2)cs1.Cl [GW583340] | 0% | 0% | 0% | 0% | 3% | 0% | 17% | 91.6% | 0% | 18% | 0% | 47% | 0% |
| O=C(NCCCN1CCCC1=O)c1cnc(NCc2cc(Cl)ccc2Cl)nc1NC1CCNCC1 | 0% | 1% | 0% | 0% | 0% | 5% | 54% | 0% | 0% | 0% | 0% | 42% | 18% |
| Cn1ccc2ncnc(Oc3ccc(NC(=O)Nc4cccnc4)c(Cl)c3)c21 | 0% | 0% | 13% | 7% | 0% | 0% | 0% | 3% | 0% | 14% | 0% | 0% | 21% |
| Fc1ccc(-c2ncn(CCCNCc3ccccc3)c2-c2ccncc2)cc1 | 0% | 17% | 0% | 7% | 17% | 0% | 9% | 10% | 11% | 77% | 4% | 1% | 24% |
| O=C(c1ccc(-c2cc(-c3c[nH]nc3-c3ccccn3)ccn2)cc1)N1CCCC1 [GW792479] | 14% | 0% | 13% | 0% | 0% | 0% | 0% | 28% | 2% | 7% | 20% | 0% | 66% |
